From PubChem BioAssay (NCI)
This is part of a sample that, as a whole, favours compounds with a hit. Of some 83,000 tested, about 20% had one in any assay.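 Cells were grown in 96-well plates and exposed to the test compound at a single concentration for 48 hours; results are reported as percent growth, with values below 10 considered active.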 Calls of active or inactive are those of the source.

Key:
Experiment in all cases: NCI-60 one-dose screen, 48 h (100 = growth as untreated, 0 = no growth, -100 = all killed)
Conditions in all cases: 10 µM unless noted
[1] = test system: HCT-15 colon
[2] = test system: HT29 colon
[3] = test system: SNB-75 CNS
[4] = test system: SNB-19 CNS
[5] = test system: U251 CNS
[6] = test system: PC-3 prostate
[7] = test system: SK-MEL-5 melanoma
[8] = test system: UACC-62 melanoma
[9] = test system: LOX IMVI melanoma
[10] = test system: SK-MEL-28 melanoma

Measured: growth

NCCCNc1nc2ccccc2c2c(=O)c3cccc(F)c3sc12
inactive: [3] 42.7% | [4] 44% | [5] 28.5% | [6] 48.5% | [7] 72.9% | [8] 75.9% | [10] 85.1%
active: [1] 9.25% | [2] -14.1% | [9] -96.8%

CN1CCN(Cc2ccc(NC(=O)c3cncc(C#Cc4cnccc4C#N)c3)cc2C(F)(F)F)CC1
inactive: [1] 55% | [2] 27.5% | [3] 122% | [4] 102% | [5] 77.3% | [6] 91.7% | [7] 54% | [8] 41.5% | [9] 12.4% | [10] 30.1%

CC(=O)CC(c1ccccc1)c1c(C)[nH]c2ccccc12 (stereo not given)
inactive: [1] 97.5% | [2] 103% | [3] 60.3% | [4] 93.2% | [5] 105% | [6] 87.9% | [7] 99.3% | [8] 86.7% | [9] 90.5% | [10] 102%

CC(=O)OC[C@H]1OC(Sc2sc(C(=O)c3ccc(C)cc3)c(N)c2-c2nc3ccccc3s2)[C@H](OC(C)=O)[C@@H](OC(C)=O)[C@@H]1OC(C)=O (stereo not given in full)
inactive: [1] 59.5% | [2] 69% | [3] 25.4% | [4] 74.4% | [5] 59.5% | [6] 63.2% | [7] 45.5% | [8] 55.8% | [9] 54.5% | [10] 76.4%

COc1nc2ccc(C)cc2cc1-c1nc2c(cnn2-c2ccc(Br)cc2)c(=O)[nH]1
inactive: [1] 40.5% | [2] 10.3% | [3] 25.9% | [4] 41.8% | [5] 15.2% | [6] 28.1% | [7] 51.1% | [8] 29.1% | [9] 34.1% | [10] 39.3%

O=c1c2cc(F)ccc2sc2c(NCCCNCCO)nc3ccc(F)cc3c12
inactive: [1] 47.9% | [3] 54.2% | [4] 72.6% | [5] 38.4% | [6] 50.6% | [7] 80.7% | [8] 88.6% | [10] 94%
active: [2] -0.699% | [9] -76.7%

O=c1[nH][n+](-c2ccc(Br)cc2)no1
active: [8] 9.27% | [9] 7.47%
inactive: [1] 33.5% | [2] 90% | [3] 77.1% | [4] 77.8% | [5] 73.3% | [6] 70.7% | [7] 57.8% | [10] 61.2%

CS(=O)(=O)N(c1cc(-c2ccc3ncnc(Nc4ccc(F)c(Cl)c4)c3c2)cnc1Cl)S(C)(=O)=O
active: [3] -4.86%
inactive: [1] 29.5% | [2] 31.5% | [4] 50% | [5] 38.2% | [6] 34.8% | [7] 31.3% | [8] 10.3% | [9] 32.2% | [10] 23.5%

COc1ccc(-c2nc(NCCO)[nH]c(=O)c2C#N)cc1
inactive: [1] 104% | [2] 94.7% | [3] 91.8% | [4] 105% | [5] 103% | [6] 91.4% | [7] 107% | [8] 102% | [9] 103% | [10] 108%

BrCCCc1n(Cc2ccc3ccccc3c2)c2ccccc2[n+]1Cc1ccc2ccccc2c1
active: [1] -60.6% | [2] -50.8% | [3] -71.5% | [4] -33.3% | [5] -91.9% | [6] -69.1% | [7] -95.3% | [8] -76.2% | [9] -93.8% | [10] -75.8%

CN1CCN(c2ccc(-c3cc4c(Nc5ccc(F)c(Cl)c5)ncnn4c3)cc2)CC1
active: [1] -12.8% | [2] 7.09% | [9] -53.6%
inactive: [3] 80.5% | [4] 103% | [5] 66% | [6] 80.8% | [7] 87.5% | [8] 53.2% | [10] 71.5%

Cc1cccc2c1S/C(=C/c1ccc([N+](=O)[O-])cc1)C2=O
inactive: [1] 100% | [2] 92.5% | [3] 82.4% | [4] 98.4% | [5] 78.4% | [6] 91.5% | [7] 99.4% | [8] 72.6% | [9] 93.1% | [10] 114%

N/C(=N\c1nc2ccccc2s1)NC(=O)Nc1cccc2ccccc12
active: [2] 6.2% | [3] 5.83%
inactive: [1] 18.9% | [4] 34.8% | [5] 14.4% | [6] 23.5% | [7] 14% | [8] 29.2% | [9] 41.5% | [10] 65.3%

Cc1cc2nc3cc(C)c(N)cc3[n+](-c3ccccc3)c2cc1N
inactive: [1] 111% | [2] 85.3% | [3] 52.1% | [4] 23.3% | [5] 19.4% | [6] 42.5% | [7] 20.7% | [8] 53.1% | [9] 67% | [10] 80.7%

O=CN(SSN(C=O)C1CCCCC1)C1CCCCC1
inactive: [1] 109% | [2] 108% | [3] 109% | [4] 99.9% | [5] 109% | [6] 103% | [7] 119% | [8] 85.5% | [9] 96.8% | [10] 116%

CCCCCCNC(=O)Oc1ccc(/C(=C(\C)c2ccc(Cl)cc2)c2ccc(OCCN(CC)CC)cc2)cc1
inactive: [3] 77.2% | [4] 74.5% | [5] 41.7% | [6] 56.7% | [7] 51.9% | [8] 73.3% | [9] 44.2% | [10] 66%
active: [1] 1.93% | [2] -14.2%

Cc1nc2ccccc2c(/C=C/c2ccc(Cl)cc2)c1C(=O)/C=C/c1cccs1
inactive: [1] 52.1% | [2] 52.8% | [3] 56.7% | [4] 86.7% | [5] 77.5% | [6] 54% | [7] 76.6% | [8] 68.4% | [9] 79.6% | [10] 95.7%

CCCCCCCNC(=O)CCCNc1ncnc2c1ncn2-c1cccc(C(C)O)c1 (stereo not given)
inactive: [1] 87.2% | [2] 93.7% | [3] 104% | [4] 96.3% | [5] 96.9% | [6] 85% | [7] 85.9% | [8] 90.3% | [9] 101% | [10] 96.2%

CCCCn1c(-c2ccc(C(=O)O/N=C(\N)c3ccc(OC)cc3)cc2)nc(-c2ccccc2)c1-c1ccccc1
inactive: [2] 21.8% | [4] 23.9% | [7] 41.8% | [8] 29.1% | [10] 47%
active: [1] -47.5% | [3] -31.1% | [5] -52.6% | [6] -7.41% | [9] -93.1%

COc1cc2cc(Oc3ccc(NC(=O)Nc4cc(C(F)(F)F)cc(C(F)(F)F)c4)cc3)c(C)nc2cc1OCCN1CCOCC1
inactive: [1] 13.4% | [2] 10.9% | [3] 36% | [4] 23.8% | [6] 10.5% | [8] 45.9% | [9] 20.7% | [10] 51.2%
active: [5] 8.71% | [7] -13.1%

C=C1C(=O)O[C@H]2[C@H]1CC/C(COC(=O)CCC(=O)NCCOCCOCC(=O)Nc1ccc(OC)c(C(N)=O)c1O)=C\CC[C@@]1(C)O[C@@H]21
inactive: [1] 92.3% | [2] 101% | [3] 95.6% | [4] 99% | [5] 94.9% | [6] 101% | [7] 102% | [8] 89.2% | [9] 87.7% | [10] 93.2%

CCCCOc1nc2ccc(OC)cc2cc1-c1cc(-c2ccc(Cl)cc2)nc(-c2ccc(Cl)cc2)c1
inactive: [1] 104% | [2] 104% | [3] 91.2% | [4] 93.6% | [5] 102% | [6] 96.9% | [7] 102% | [8] 93.5% | [9] 101% | [10] 104%

CCCCNC(=O)Oc1ccc(/C(=C(\C)c2ccc(Cl)cc2)c2ccc(OCCN3CCCCC3)cc2)cc1
inactive: [1] 23.8% | [2] 10.9% | [3] 80.3% | [4] 93.5% | [5] 59.3% | [6] 63.8% | [7] 74.2% | [8] 83% | [9] 79.8% | [10] 80.1%

COc1ccc(CN2c3ccccc3CCc3ccccc32)cc1F
inactive: [1] 24.9% | [3] 23.2% | [4] 39% | [5] 21.1% | [6] 24.1% | [7] 19.8% | [8] 24.8% | [9] 50.2% | [10] 50.8%
active: [2] 1.59%
